A selection: hits, their analogues and other compounds. The true share with any hit is near 11%.
Vaccinia mCherry = inhibitors of vaccinia virus infection (mCherry reporter signal); Vaccinia virus mCherry reporter infection, fluorescence; Potency, µM (series often up to 36.5 µM), for inactives: top-dose activity change, negative = inhibition, usual class: inhibitors; 310,000 compounds, 0.63% hits; calls by dose curve; tested in A549 cells; note: % is set by controls: 0 for no effect and ±100 for the full control effect; nearly all actives have a fitted effect of over 35% in size
HCV inhibitor = HCV inhibition; Huh7.5.1 HCVcc-Cre infection, luciferase reporter, 44 h; Potency, µM (top dose mostly 41.8 µM), for the others: at the highest dose activity change, negative = inhibition, most hits filed as inhibitors; 340,000 compounds, 3.4% hits; note: % is set by controls: 0 for no effect and ±100 for the full control effect
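Seed cells (1,000/well) for 4 h; treat with compound and infect with HCVcc-Cre, moi about 0.5. Incubate 44 h, then detect luciferase activity.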
VACV Venus inh = vaccinia inhibition (Venus reporter); 330,000 compounds, 0.46% hits; Vaccinia virus Venus reporter expression, fluorescence; Potency, µM (top dose mostly 36.5 µM), without a hit: at the highest dose activity change, negative = inhibition, usual class: inhibitors; calls by dose curve; tested in A549 cells; note: % is set by controls: 0 for no effect and ±100 for the full control effect; nearly all actives have a fitted effect of over 30% in size
Pf growth 48h = inhibits P. falciparum growth in the first generation, 48 h. 310,000 compounds, 5.9% hits. P. falciparum luciferase growth in erythrocytes, 48 h. Potency, µM (top dose mostly 28.7 µM), inactives show at the highest dose activity change, negative = inhibition, hits mostly inhibitors; note: % is set by controls: 0 for no effect and ±100 for the full control effect
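Here the parasites carry a stable luciferase gene and grow inside erythrocytes in Albumax-based RPMI medium with compound for one erythrocytic cycle. Activity is scored as loss of luminescent signal.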
NS1 inh = inhibitors of influenza NS1 protein function; AID 2326; Potency, µM (top dose mostly 46.1 µM), for the others: at the highest dose activity, positive = more growth; 270,000 compounds, 0.4% hits; calls by dose curve; note: actives are rising curves; nearly all actives have a fitted effect of over 50% in size
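In this qHTS, NS1 from influenza A is expressed in budding yeast, where it slows growth. Cells are switched from glucose to 2% galactose medium (pH 6.0, -URA), treated with compound, and growth recovery is read at OD600.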
Pf growth 96h = P. falciparum growth inhibition at 96 hours | 320,000 compounds, 6.9% hits | Potency, µM (titrated, usually from 28.7 µM), for the others: at the top dose activity change, negative = inhibition, usual class: inhibitors | P. falciparum luciferase reporter growth, 96 h; note: % is set by controls: 0 for no effect and ±100 for the full control effect
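Readout is luminescence from an integrated firefly luciferase in P. falciparum. Red cells, 2% hematocrit and 0.05% parasitemia final, were cultured with compound through two parasite generations (96 hours) at 37 C, 5% CO2.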
Active calls of the source: *; [ ] = remark or other dose. Unless noted, calls come from the whole dose curve; as a rule, active = well fitted inhibition curve with a large enough effect; inconclusive = small, poorly fitted or top-dose-only effect, or another doubt; inactive = no such curve, though single readings can be large or run the other way. Potency is the fitted concentration of half-maximal effect.

Results for CCOc1ccc(-c2cc(C(=O)NCCCn3ccnc3)c3ccccc3n2)cc1 ?
HCV inhibitor: -19%; Pf growth 48h: inconclusive; Pf growth 96h: 12%

Results for CCOc1ccc2[nH]c3c(NCC(C)C)ncnc3c2c1 ?
HCV inhibitor: inconclusive; Pf growth 48h: 2.3µM*; NS1 inh: -4%; Pf growth 96h: 1.7µM*

How did C/C(CC(=O)Nc1ccccn1)=N\NC(=O)C(=O)Nc1ccccc1C do in these assays?
HCV inhibitor: 14%; VACV Venus inh: 11%; Pf growth 48h: -4%; NS1 inh: 4%; Pf growth 96h: 1.9µM*

Results for Cc1cccc(OCCCSc2nc3ccc(C)cc3[nH]2)c1 ?
Vaccinia mCherry: -17%; HCV inhibitor: 20%; VACV Venus inh: -14%; Pf growth 48h: 4%; NS1 inh: -45%; Pf growth 96h: 4%

Results for O=C1COCC(=O)N1CCc1c[nH]c2ccccc12 ?
Vaccinia mCherry: inactive; HCV inhibitor: 10%; VACV Venus inh: 0%; Pf growth 48h: inconclusive; NS1 inh: 6%; Pf growth 96h: 33%

What do the screens show for `COC(=O)[C@@]1(Cc2ccc(OC)cc2)[C@H]2c3cc(C(=O)N(C)C)[nH]c3C[C@H]2CN1C(=O)c1ccccc1`?
Vaccinia mCherry: 14%; HCV inhibitor: -1%; VACV Venus inh: -14%; Pf growth 48h: 4.7µM*; NS1 inh: -24%; Pf growth 96h: inconclusive

How did CN(Cc1ccon1)C(=O)CC1C(=O)NCCN1Cc1ccc(F)c(F)c1 (stereo not given) do in these assays?
Vaccinia mCherry: -9%; HCV inhibitor: -8%; VACV Venus inh: -12%; Pf growth 48h: 1%; NS1 inh: 25%; Pf growth 96h: 13%

How did CN(Cc1ccccc1)C(=O)c1csc(COCCO)n1 do in these assays?
Vaccinia mCherry: 1%; VACV Venus inh: -1%

Results for CCC1=Nc2cc(C(=O)NCCN(CC)CC)ccc2Sc2ccccc21 ?
Vaccinia mCherry: -12%; VACV Venus inh: -11%

How did Cc1sc2ncnc(N3CCN(S(=O)(=O)c4ccccc4)CC3)c2c1C do in these assays?
Vaccinia mCherry: inactive; HCV inhibitor: 11µM*; VACV Venus inh: 1%; Pf growth 48h: 13µM*; Pf growth 96h: inconclusive

Results for Cc1c(CCOC(=O)C2C3CC4CC(C3)CC2C4)sc[n+]1CC(=O)c1ccc(Br)cc1 (stereo not given) ?
HCV inhibitor: inconclusive; VACV Venus inh: inconclusive; Pf growth 48h: inconclusive; NS1 inh: 2%; Pf growth 96h: inconclusive

How did CCCN1C(=O)C2C(C(=O)Nc3cccc(OC)c3)C3C=CC2(O3)C1C(=O)NC1CCCCC1 (stereo not given) do in these assays?
Vaccinia mCherry: -25%; HCV inhibitor: 24%; VACV Venus inh: -13%; Pf growth 48h: -27%; NS1 inh: -4%; Pf growth 96h: 61%

Results for O=C(Cn1nc2ccccc2n1)N/N=C/c1cc([N+](=O)[O-])ccc1O ?
Vaccinia mCherry: -2%; HCV inhibitor: inconclusive; VACV Venus inh: -19%; Pf growth 48h: 4.7µM*; Pf growth 96h: inconclusive

How did O=C(O)COc1c(-c2ccc(Cl)cc2)oc2ccccc2c1=O do in these assays?
Vaccinia mCherry: -7%; HCV inhibitor: 31%; VACV Venus inh: 1%; Pf growth 48h: 25%; NS1 inh: -9%; Pf growth 96h: -12%[5.75 µM]

How did CC(C)Cn1c(=O)[nH]c(=O)c2c(C(F)(F)F)cc(-c3ccccc3)nc21 do in these assays?
HCV inhibitor: inconclusive; Pf growth 48h: inconclusive; NS1 inh: -3%; Pf growth 96h: 8.3µM*

Results for CCNc1nc(NCC)n2c(SCC(=O)N(CC)C3CCCCC3)nnc2n1 ?
Vaccinia mCherry: -30%; HCV inhibitor: -6%; VACV Venus inh: -25%; Pf growth 48h: inconclusive; NS1 inh: 2%; Pf growth 96h: 7.4µM*
